Measurements as given in PubChem BioAssay (NCI).
The panel holds about 83,000 compounds, 20% with a hit somewhere; the sample as a whole holds those more often.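 For each line, cells grew in 96-well plates with the test compound present at a single concentration for 48 hours.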 A number with no mark means an inactive call. Activity calls are given as the source filed them. The calls were made as follows: active = growth percent below 10; inactive = the rest.

Assays:
Assay in all cases: NCI-60 one-dose screen, 48 h (100 = growth as untreated, 0 = no growth, -100 = all killed)
[1] = test system: DU-145 prostate; conditions: 10 µM unless noted
[2] = test system: K-562 leukemia; conditions: 10 µM unless noted
[3] = test system: MALME-3M melanoma; conditions: 10 µM unless noted
[4] = test system: MDA-MB-231 breast; conditions: 10 µM unless noted
[5] = test system: RXF 393 renal; conditions: 10 µM unless noted
[6] = test system: SF-268 CNS; conditions: 10 µM unless noted
[7] = test system: SF-295 CNS; conditions: 10 µM unless noted
[8] = test system: SF-539 CNS; conditions: 10 µM unless noted
[9] = test system: UACC-257 melanoma; conditions: 10 µM
[10] = test system: M14 melanoma; conditions: 10 µM unless noted
[11] = test system: HCT-15 colon; conditions: 10 µM unless noted
[12] = test system: HT29 colon; conditions: 10 µM unless noted
[13] = test system: SNB-75 CNS; conditions: 10 µM unless noted
[14] = test system: SNB-19 CNS; conditions: 10 µM unless noted
[15] = test system: U251 CNS; conditions: 10 µM unless noted
[16] = test system: PC-3 prostate; conditions: 10 µM unless noted
[17] = test system: SK-MEL-5 melanoma; conditions: 10 µM unless noted
[18] = test system: UACC-62 melanoma; conditions: 10 µM unless noted
[19] = test system: LOX IMVI melanoma; conditions: 10 µM unless noted
[20] = test system: SK-MEL-28 melanoma; conditions: 10 µM unless noted

SMILES	growth [1]	growth [2]	growth [3]	growth [4]	growth [5]	growth [6] [%]	growth [7]	growth [8]	growth [9]	growth [10]	growth [11]	growth [12]	growth [13]	growth [14]	growth [15]	growth [16]	growth [17]	growth [18]	growth [19]	growth [20]
CCOC(=O)C1=C(C)N=C2Sc3ccccc3N2C1c1ccccc1 (stereo not given)	98.2%	72.8%	102%	83.2%	109%	101	98.3%	90.3%	92.6%	89.5%	77.8%	-72.7% (active)	87.1%	95.5%	103%	78.2%	85.8%	65.8%	84.3%	109%
CCN1C(=O)N(CC)C2SC(N/N=C/c3cccs3)=NC21 (stereo not given)	14.6%	11.5%	66.4%	24.5%	72.5%	35.7	17.1%	-9.73% (active)	54.2%	6.49% (active)	14.8%	1.59% (active)	50.6%	25.9%	10.2%	28.4%	-5.21% (active)	36.7%	8.77% (active)	54.2%
CC1CCc2c(sc3nc(SCC(=O)N/N=C/c4ccc(Cl)cc4)n(-c4ccccc4)c(=O)c23)C1 (stereo not given)	97.8%	100%	99%	89.5%	-2.72% (active)	81.6	95.2%	90%	102%	102%	96.3%	107%	98.5%	81.6%	93.9%	95.3%	104%	92.8%	84.1%	102%
N#Cc1c(NC(=O)c2ccc(F)c(Cl)c2)sc2c1CCC(=O)C2	25.8%	9.06% (active)	-78.7% (active)	-55.7% (active)	-60.5% (active)	16.3	-12.2% (active)	-56.2% (active)	2.11% (active)	-17.8% (active)	-38.6% (active)	8.89% (active)	-0.913% (active)	15.1%	11.6%	-19.8% (active)	-75.6% (active)	-69.7% (active)	-16.1% (active)	-66.9% (active)
CC(C)=CCC[C@](C)(O)[C@H]1CC[C@]2(C)[C@@H]1CC[C@@H]1[C@@]3(C)CCC(NC(=O)c4ccccc4C(=O)O)C(C)(C)[C@@H]3CC[C@]12C (stereo not given in full)	96.4%	90.8%	31.8%	82.6%	101%	95.3	100%	89.3%	30.5%	57.8%	87.7%	75.5%	90.2%	86.3%	88.6%	81.5%	55.4%	28.7%	84.3%	34.3%
O=C1Nc2ccc(Cl)cc2/C1=C/c1ccc(OCc2ccc(Br)cc2F)cc1	101%	91.2%	100%	94.7%	85.3%	98.5	103%	99.4%	101%	90.1%	102%	104%	100%	100%	97.4%	93%	92.6%	93.6%	92.7%	105%
CNC(=O)c1cc(Oc2ccc3nc(NC(=O)c4ccc(CN5CCCN(C)CC5)c(C(F)(F)F)c4)sc3c2)ccn1	40.2%	-39.9% (active)	-69.7% (active)	-21.9% (active)	-46.4% (active)	58	-34.8% (active)	-82.5% (active)	-88.4% (active)	-88% (active)	-21.4% (active)	-75.5% (active)	47.5%	7.5% (active)	1.82% (active)	22.2%	-59.9% (active)	-7.16% (active)	-81.9% (active)	-74% (active)
N#C/C(=C\c1ccc(Cl)cc1Cl)C(N)=O	114%	80.3%	105%	100%	102%	101	107%	104%	109%	99.4%	87.7%	106%	90.2%	97.6%	95.5%	92.5%	101%	96.8%	97.3%	112%
C#CCOc1ccc(/C=N/Nc2nc(-c3cc(Cl)ccc3Cl)cs2)cc1	102%	78.7%	99.3%	84.7%	111%	95.7	89.7%	102%	103%	94.8%	81.7%	110%	77.3%	104%	98.6%	87.1%	97.8%	80.3%	97.7%	110%
COc1cccc(/C=C/C(=O)c2ccc(NC(=O)COc3cccc4cccnc34)cc2)c1	90.2%	82.1%	108%	98.4%	107%	96.3	96.6%	101%	103%	104%	94.8%	98.2%	97.4%	95.9%	97.2%	93.3%	94.9%	94.5%	78%	104%
COc1cc(OC)c(S(N)(=O)=O)cc1C(=O)/C=C/c1ccccc1	1.92% (active)	9.69% (active)	68.1%	10.3%	-29.7% (active)	38.3	58.3%	1.13% (active)	88.6%	45.9%	11.3%	25.3%	77.4%	47.5%	28.5%	32.9%	23.2%	42.8%	3.55% (active)	58%
CC[C@]12C=CCN3CC[C@]4(C(=C(C(=O)OC)C1)Nc1cc5c(cc14)[C@@H]1[C@H](O5)[C@@H](O)[C@@]4(CC)CC(C(=O)OC)=C5Nc6cc(OC)ccc6[C@@]56CCN1[C@@H]46)[C@@H]32	22.6%	9.45% (active)	25%	20.4%	-39.2% (active)	14.9	15.4%	-4.82% (active)	29.5%	9.29% (active)	-19.9% (active)	2.83% (active)	21.1%	3.1% (active)	3.18% (active)	9.02% (active)	-2.36% (active)	8.98% (active)	-85.9% (active)	1.92% (active)
CC(C)SC1=NC(=C(C(=N1)NC2=ClC=CC=C2)C#N)C3=CC=CC=C3	81.2%	59.6%	65.4%	78.9%	69.3%	78.4	52.8%	44.9%	100%	89.1%	63%	80.5%	26.5%	69.5%	49.7%	78.2%	91.2%	84%	70%	87.7%
O=C1Nc2cc(OC(F)(F)F)ccc2Oc2ccc(-c3ccnc(N4CCNCC4)c3)cc21	-48.5% (active)	-11.4% (active)	-79.3% (active)	-38.2% (active)	-73.4% (active)	26.8	-25.7% (active)	-89.8% (active)	77.3%	-90.5% (active)	-51.4% (active)	-72.7% (active)	-5.02% (active)	27.2%	-78.6% (active)	13.8%	-85.3% (active)	-70.7% (active)	-85.8% (active)	-80.9% (active)
CCN1CCN(c2cc(C(=O)Nc3nc4ccc(Oc5ccnc(C(=O)NC)c5)cc4s3)cc(C(F)(F)F)c2)CC1	85.8%	55.3%	75.7%	86.2%	-15.6% (active)	92.7	83%	92.9%	94.2%	67.7%	26.9%	18.5%	88.7%	111%	76.8%	55.6%	63.6%	90.7%	34.6%	76.8%
